Assay results as given in ChEMBL document CHEMBL3988442, “University of Dundee, Small-Polar-MMV Screening Library” (2021).
For some assays here: Measured potencies and affinities stand elsewhere.

Legend:
Parameters in all cases: scale not given: direction of the effect not stated beside the values
[1] = biological target: Protein translocase subunit SecA (Escherichia coli (strain K12)) (UniProt P10408); experiment: Assay to Identify E. coli SecA ATPase Inhibitors; type: functional; details: 30 µM
[2] = biological target: T1, Ubiquitin-activating enzyme e1, putative (Leishmania donovani (strain BPK282A1)) (UniProt E9BSI1); experiment: Leishmania donovani Ubiquitin Activating Enzyme (LdE1); type: functional; details: 30 µM
T1 sequence (whole entry): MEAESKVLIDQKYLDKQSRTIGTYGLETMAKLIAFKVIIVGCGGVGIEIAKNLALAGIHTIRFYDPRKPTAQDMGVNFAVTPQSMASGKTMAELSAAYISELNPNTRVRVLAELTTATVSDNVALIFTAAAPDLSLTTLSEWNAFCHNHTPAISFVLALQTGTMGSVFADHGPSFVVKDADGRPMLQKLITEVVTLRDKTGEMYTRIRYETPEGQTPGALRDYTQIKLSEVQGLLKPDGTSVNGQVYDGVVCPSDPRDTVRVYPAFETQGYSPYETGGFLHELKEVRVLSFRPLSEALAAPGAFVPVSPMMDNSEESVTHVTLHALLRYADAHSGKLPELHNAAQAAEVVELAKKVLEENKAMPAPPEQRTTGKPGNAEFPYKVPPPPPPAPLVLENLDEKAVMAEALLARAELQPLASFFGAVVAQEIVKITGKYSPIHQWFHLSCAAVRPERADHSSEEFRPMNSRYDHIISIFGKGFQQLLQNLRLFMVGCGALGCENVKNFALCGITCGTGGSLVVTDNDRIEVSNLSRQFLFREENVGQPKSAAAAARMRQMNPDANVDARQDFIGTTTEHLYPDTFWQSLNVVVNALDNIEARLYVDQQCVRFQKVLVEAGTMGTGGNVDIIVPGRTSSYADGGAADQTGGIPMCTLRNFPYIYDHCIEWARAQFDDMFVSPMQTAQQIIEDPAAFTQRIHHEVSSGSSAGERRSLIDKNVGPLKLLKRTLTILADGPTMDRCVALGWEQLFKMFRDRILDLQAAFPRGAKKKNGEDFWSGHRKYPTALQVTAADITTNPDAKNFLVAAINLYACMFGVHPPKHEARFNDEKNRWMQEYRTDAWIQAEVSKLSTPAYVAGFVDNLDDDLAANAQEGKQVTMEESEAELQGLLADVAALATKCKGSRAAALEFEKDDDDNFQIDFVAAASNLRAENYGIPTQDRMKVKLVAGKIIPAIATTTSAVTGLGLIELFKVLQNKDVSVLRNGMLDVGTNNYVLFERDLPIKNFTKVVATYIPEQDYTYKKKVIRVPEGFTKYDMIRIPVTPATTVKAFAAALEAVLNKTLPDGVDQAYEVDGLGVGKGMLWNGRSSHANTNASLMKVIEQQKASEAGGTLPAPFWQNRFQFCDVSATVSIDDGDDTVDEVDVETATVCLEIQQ

[3] = biological target: Sialic acid-binding Ig-like lectin 9 (Homo sapiens) (UniProt Q9Y336); experiment: Hs-Siglec9 ALPHAscreen SOP 20170721; details: 10 µM
Trypanosoma cruzi = experiment: Trypanosoma cruzi phosphomannomutase and mannose-1-phosphate guanylyltransferase assay; type: functional; details: 10 µM
[4] = biological target: T2, Arginase-2, mitochondrial (Homo sapiens) (UniProt P78540); experiment: in vitro enzyme assay to detect the production of urea directly proportional to the activity of Arginase II; type: functional; details: 33.3 µM; further: in the data most compounds retested in dose-response had high values
T2 sequence (whole entry): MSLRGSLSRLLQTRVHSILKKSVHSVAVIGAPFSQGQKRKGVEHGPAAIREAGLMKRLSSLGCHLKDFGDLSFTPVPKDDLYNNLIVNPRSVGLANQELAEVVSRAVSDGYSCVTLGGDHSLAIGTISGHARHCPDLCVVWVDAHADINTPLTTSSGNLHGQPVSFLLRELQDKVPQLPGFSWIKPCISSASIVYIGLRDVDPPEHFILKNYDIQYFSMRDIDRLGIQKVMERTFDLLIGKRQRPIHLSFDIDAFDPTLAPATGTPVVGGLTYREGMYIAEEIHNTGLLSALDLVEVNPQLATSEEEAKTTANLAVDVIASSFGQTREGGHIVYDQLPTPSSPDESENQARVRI

[5] = biological target: T3, Proteasome subunit beta (Trypanosoma cruzi) (UniProt O96673); experiment: Trypanosoma cruzi proteasome chymotrypsin-like activity (TcProtChymo) assay.; further: in the data most compounds retested in dose-response had high values; type: functional; details: 9.37 µM
T3 sequence (whole entry): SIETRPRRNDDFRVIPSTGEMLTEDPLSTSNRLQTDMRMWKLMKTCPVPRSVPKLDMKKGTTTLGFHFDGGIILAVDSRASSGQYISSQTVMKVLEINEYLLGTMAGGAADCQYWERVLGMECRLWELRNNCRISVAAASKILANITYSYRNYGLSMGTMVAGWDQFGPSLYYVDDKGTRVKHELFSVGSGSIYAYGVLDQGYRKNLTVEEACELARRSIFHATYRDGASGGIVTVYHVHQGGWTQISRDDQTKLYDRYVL

Homo sapiens = species: Homo sapiens; experiment: To identify inhibition of the IFN signalling (Jak-Stat) pathway via expression of an eGFP reporter gene under the control of an IFN-stimulated response element (ISRE) containing MxA promoter.; type: functional; details: 30 µM
[6] = biological target: T4, Tyrosyl-tRNA synthetase, putative (Trypanosoma cruzi (strain CL Brener)) (UniProt Q4DSP6); experiment: Trypanosoma cruzi tyrosyl tRNA synthetase (TcYRS) _High Tyrosine SOP; type: functional; details: 30 µM; further: in the data most compounds retested in dose-response had high values
T4 sequence (whole entry): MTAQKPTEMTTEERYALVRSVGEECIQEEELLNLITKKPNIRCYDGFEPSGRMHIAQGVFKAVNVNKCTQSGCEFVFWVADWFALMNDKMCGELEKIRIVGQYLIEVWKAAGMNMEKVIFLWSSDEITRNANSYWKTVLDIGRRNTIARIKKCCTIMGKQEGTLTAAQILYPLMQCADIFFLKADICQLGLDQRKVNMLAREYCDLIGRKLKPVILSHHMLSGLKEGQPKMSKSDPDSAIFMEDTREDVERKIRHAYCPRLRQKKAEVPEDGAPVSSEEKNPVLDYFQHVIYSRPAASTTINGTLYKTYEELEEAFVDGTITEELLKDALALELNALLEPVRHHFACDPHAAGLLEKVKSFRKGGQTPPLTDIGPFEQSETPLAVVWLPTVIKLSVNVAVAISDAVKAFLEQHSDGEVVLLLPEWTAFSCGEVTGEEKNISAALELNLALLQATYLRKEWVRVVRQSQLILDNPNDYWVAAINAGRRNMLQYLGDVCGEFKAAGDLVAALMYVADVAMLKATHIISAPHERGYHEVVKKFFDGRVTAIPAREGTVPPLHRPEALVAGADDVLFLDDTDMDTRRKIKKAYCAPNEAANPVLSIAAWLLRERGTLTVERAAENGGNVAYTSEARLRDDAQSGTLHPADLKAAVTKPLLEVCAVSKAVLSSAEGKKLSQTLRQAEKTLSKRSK

[7] = biological target: T4, Tyrosyl-tRNA synthetase, putative (Trypanosoma cruzi (strain CL Brener)); experiment: Trypanosoma cruzi tyrosyl tRNA synthetase (TcYRS) SOP; type: functional; details: 30 µM
[8] = biological target: Chromo domain-containing protein 1 (Saccharomyces cerevisiae (strain ATCC 204508 / S288c) (Baker's yeast)) (UniProt P32657); experiment: ScCHD-1 Enzyme Inhibition Assay; type: functional; details: 30 µM; further: in the data most compounds retested in dose-response had high values
Chromo domain-containing protein 1 (Saccharomyces cerevisiae (strain ATCC 204508 / S288c) (Baker's yeast)), sequence (P32657 whole entry, the tested form may be a part): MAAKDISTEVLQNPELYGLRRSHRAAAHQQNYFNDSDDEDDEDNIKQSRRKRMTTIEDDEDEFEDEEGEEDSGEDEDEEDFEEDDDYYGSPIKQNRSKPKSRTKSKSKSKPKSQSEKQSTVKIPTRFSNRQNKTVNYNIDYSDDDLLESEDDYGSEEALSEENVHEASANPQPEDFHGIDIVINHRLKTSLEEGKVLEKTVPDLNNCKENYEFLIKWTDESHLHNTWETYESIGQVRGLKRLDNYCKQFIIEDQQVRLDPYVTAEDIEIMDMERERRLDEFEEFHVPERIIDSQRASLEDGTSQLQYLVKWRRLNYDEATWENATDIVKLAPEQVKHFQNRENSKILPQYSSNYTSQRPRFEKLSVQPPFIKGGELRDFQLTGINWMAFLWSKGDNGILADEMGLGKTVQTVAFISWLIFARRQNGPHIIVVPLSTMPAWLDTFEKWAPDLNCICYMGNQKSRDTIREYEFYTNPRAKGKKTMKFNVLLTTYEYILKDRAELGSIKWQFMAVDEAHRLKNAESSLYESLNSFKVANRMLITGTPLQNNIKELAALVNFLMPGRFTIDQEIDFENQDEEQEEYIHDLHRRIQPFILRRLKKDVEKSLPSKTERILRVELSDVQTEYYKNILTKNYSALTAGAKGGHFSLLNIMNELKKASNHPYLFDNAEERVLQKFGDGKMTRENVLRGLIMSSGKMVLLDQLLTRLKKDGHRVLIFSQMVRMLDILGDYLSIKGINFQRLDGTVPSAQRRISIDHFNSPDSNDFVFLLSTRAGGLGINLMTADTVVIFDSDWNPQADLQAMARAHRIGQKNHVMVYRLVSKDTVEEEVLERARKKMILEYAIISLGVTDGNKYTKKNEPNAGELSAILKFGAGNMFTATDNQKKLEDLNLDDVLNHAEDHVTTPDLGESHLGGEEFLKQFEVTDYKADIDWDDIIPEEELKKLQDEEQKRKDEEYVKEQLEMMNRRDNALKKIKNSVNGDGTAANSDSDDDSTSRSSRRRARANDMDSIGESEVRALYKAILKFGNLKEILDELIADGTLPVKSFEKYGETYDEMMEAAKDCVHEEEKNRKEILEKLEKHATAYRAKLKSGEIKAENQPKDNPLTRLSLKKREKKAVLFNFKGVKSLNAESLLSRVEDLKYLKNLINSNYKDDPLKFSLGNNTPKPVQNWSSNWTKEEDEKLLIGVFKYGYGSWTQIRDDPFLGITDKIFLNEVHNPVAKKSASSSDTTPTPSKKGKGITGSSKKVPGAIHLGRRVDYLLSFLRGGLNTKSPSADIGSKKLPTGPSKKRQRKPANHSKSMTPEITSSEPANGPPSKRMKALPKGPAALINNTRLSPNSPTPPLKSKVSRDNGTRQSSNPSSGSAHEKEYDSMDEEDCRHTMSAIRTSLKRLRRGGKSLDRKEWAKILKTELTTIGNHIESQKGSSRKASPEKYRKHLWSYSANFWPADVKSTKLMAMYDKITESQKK

Sialic acid-binding Ig-like lectin 9 (Homo sapiens), sequence (Q9Y336 whole entry): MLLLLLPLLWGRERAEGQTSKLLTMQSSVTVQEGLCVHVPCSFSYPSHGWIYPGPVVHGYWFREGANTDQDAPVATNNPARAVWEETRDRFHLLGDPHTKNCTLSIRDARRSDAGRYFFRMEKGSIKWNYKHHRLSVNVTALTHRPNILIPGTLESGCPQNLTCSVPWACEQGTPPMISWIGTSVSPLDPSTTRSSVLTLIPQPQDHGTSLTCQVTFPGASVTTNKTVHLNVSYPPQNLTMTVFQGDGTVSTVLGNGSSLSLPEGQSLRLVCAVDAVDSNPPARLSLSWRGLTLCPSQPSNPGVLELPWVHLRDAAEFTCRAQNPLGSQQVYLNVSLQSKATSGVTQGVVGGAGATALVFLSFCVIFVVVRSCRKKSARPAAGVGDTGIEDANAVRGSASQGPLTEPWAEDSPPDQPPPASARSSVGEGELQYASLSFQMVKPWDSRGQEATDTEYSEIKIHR
Protein translocase subunit SecA (Escherichia coli (strain K12)), sequence (P10408 whole entry): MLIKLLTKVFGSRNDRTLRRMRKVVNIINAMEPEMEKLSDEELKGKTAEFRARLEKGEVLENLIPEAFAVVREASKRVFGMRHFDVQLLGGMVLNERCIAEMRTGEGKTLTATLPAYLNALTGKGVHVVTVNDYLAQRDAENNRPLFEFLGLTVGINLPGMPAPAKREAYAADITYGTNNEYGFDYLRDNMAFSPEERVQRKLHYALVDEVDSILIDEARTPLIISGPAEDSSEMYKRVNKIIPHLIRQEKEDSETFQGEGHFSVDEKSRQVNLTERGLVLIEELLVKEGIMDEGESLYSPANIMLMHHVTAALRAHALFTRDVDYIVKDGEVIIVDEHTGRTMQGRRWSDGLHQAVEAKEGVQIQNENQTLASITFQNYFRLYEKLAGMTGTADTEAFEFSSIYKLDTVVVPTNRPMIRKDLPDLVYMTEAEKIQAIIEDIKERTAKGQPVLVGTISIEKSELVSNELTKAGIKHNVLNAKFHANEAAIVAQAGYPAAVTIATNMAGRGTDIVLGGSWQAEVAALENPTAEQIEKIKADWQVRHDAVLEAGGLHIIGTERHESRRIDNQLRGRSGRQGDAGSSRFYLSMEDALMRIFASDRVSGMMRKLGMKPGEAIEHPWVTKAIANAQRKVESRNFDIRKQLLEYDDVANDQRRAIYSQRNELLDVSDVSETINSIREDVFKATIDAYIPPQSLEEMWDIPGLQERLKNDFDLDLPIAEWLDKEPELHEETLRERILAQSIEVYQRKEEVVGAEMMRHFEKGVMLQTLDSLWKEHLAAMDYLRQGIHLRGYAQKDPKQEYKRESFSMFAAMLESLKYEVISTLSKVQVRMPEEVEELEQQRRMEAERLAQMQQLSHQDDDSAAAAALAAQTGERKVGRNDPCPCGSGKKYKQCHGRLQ

| SMILES | Percent Effect [1] | Percent Effect [2] | Percent Effect [3] | Percent Effect (Trypanosoma cruzi) | Percent Effect [4] | Percent Effect [5] | Percent Effect (Homo sapiens) | Percent Effect [6] | Percent Effect [7] | Percent Effect [8] |
| --- | --- | --- | --- | --- | --- | --- | --- | --- | --- | --- |
| CCn1ccnc1CN1CCC(N(C)Cc2ncc(C)o2)C1 (stereo not given) | -0.494% | 13.3% | -7.04% | -3.21% | 3.1% | 12.5% | 14.6% | 10% | 17.9% | -11.2% |
| Cc1nc(CN2CCN(Cc3ccoc3)Cc3cccnc32)cs1 | -1.42% | -1.3% | -2.07% | -2.82% | -4.45% | 12.3% | 10.4% | 1.58% | -5.13% | 1.4% |
| O=C(COCc1ccccc1)N1CCC(OCc2cccnc2)CC1 | -7.79% | 2.7% | 2.89% | -4.95% | -0.35% | 9.42% | 35.8% | 5.85% | 12.2% | -2.8% |
| NC(=O)c1cc(NC(=O)NCCc2cc(F)cc(F)c2)ccc1F | -0.0438% | 10.4% | 8.44% | 0.56% | -2.66% | 5.26% | -4.36% | 5.88% | 23.5% | -11.6% |
| COc1ccc(F)cc1CN1CCCC(c2cc(C(N)=O)[nH]n2)C1 (stereo not given) | -3.96% | 5.33% | 5.92% | 1.81% | -2.22% | 1.61% | 8.51% | 3.68% | 5.13% | -9.49% |
| Cc1cc(-c2ccc(C(=O)O)cc2)nc(C2CCCN(C(C)C)C2)n1 (stereo not given) | -0.51% | 12% | 1.15% | 1.77% | 0.885% | 6.08% | 4.86% | 6.35% | 17.5% | -24.7% |
| CC(C)c1nn(C)c(N2CCOCC2)c1CNCC(=O)N(C)C | -2.05% | 12.8% | -8.89% | 1.22% | 3.69% | 10.5% | -5.7% | 7.18% | 22.9% | -5.02% |
| COc1cccc2c1OCC(C(=O)N1CCN(S(C)(=O)=O)CC1)C2 (stereo not given) | -5.76% | 16.2% | 16.9% | 6.69% | 11.5% | 9.25% | 11.4% | 7.98% | 17.1% | -8.92% |
| CCn1ccnc1CN1CCN(CC(O)Cn2cccn2)CC1 (stereo not given) | -5.85% | 0% | -2.48% | -1.97% | -4.51% | 11% | 18.6% | -0.478% | 6.02% | 1.41% |
| CN(CCNC(=O)c1scnc1Cl)c1ccccc1 | -1.49% | 10.7% | -1.26% | -8.23% | 3.99% | 19.9% | 20% | 1.58% | 10.3% | -6.98% |
| COc1ccccc1OCCN1CCCC(c2cc(C(N)=O)[nH]n2)C1 (stereo not given) | -3.66% | 2.67% | 8.25% | -3.01% | 4.43% | 12% | -0.623% | 2.63% | 5.13% | -8.44% |
| Cc1ccc2c(n1)N(Cc1cccnc1)CCN(C(=O)C1CCC1)C2 | -1.28% | 6.49% | -4.98% | -4.77% | 7.29% | 11.4% | 16.9% | 4.74% | 7.69% | -6.47% |
| CN(C)c1ncccc1CNS(=O)(=O)c1ccccc1F | -0.976% | 15.6% | -3.68% | -3.17% | 2.66% | 13.3% | 19.8% | 4.9% | 11.8% | -9.97% |
| CN(C)c1cc(C(=O)N2CCN(S(C)(=O)=O)CC2)ccn1 | -7.92% | 10.3% | -9.31% | -5.35% | -2.46% | 6.23% | 25.7% | 4.31% | 8.43% | -0.991% |
| CC(C)c1nc(CN(C)C2CCN(CCNS(C)(=O)=O)C2)no1 (stereo not given) | -0.486% | 15.6% | -6.45% | -5.78% | -11.7% | 12.5% | 12.2% | 3.92% | 7.06% | -13% |
| CN(Cc1cn2ccccc2n1)C1CCCN(c2cccnn2)C1 (stereo not given) | -0.768% | 26% | -7.59% | 0.187% | -4.71% | 15.1% | -3.7% | 7.84% | 18.8% | -9.66% |
| CN1CCN(C(=O)c2cccc(OCc3cscn3)c2)CC1 | -6.48% | 2.56% | -10.9% | -3.1% | -0.41% | -1.62% | 19.3% | 0.478% | 6.02% | 5.6% |
| NC(=O)Cn1cc(NC(=O)N2CCCC2)cn1 | 1.14% | 12.8% | -7.88% | -0.469% | 8.61% | 11.7% | 19.1% | 5.26% | 18.1% | -4.77% |
| Cc1cnn(CC2CCCCN2Cc2cc(C)on2)c1 (stereo not given) | -1.2% | 10.3% | 3.02% | -0.282% | -0.82% | 1.45% | 8.23% | 1.44% | 10.8% | -2.89% |
| Cc1n[nH]c(=O)c2c(NC(=O)CN3CCC(O)CC3)oc(C)c12 | -1.08% | 10.3% | -12.1% | -8.17% | 0.41% | 19.4% | 21.8% | 4.31% | 10.8% | -5.11% |
| Cc1ccc(-c2nc(CN3CCCC3Cn3cc(C)cn3)no2)cc1 (stereo not given) | -2.04% | 5.33% | 2.03% | 4.02% | -8.43% | 22.6% | 12.1% | 1.58% | 10.3% | -12% |
| Fc1ccccc1Cc1noc(CN2CCCC(CN3CCCC3)C2)n1 (stereo not given) | -7.22% | -2.7% | 4.23% | 7.86% | -2.45% | 3.08% | -6.53% | 6.92% | 12.2% | -3.21% |
| CC(C)NC(=O)Nc1ccc(CNCc2cccc(C#N)c2)cc1 | 2.25% | 20.8% | 4.68% | 0.933% | -0.615% | 6.84% | 0.521% | 9.8% | 28.2% | -12.8% |
